Results filed as inconclusive are left out. Active and inactive are the calls of the source. The call rests on the fitted dose curve; in most records, active means well fitted curve in the direction sought with a large enough effect; inconclusive means small, poorly fitted or top-dose-only effect, or another doubt; inactive means no such curve, though single readings can be large; an effect the other way counts as inactive or inconclusive.
Experiments:
[1] = KB-8-5-11 Cancer Cell Toxicity qHTS against the NCATS CANVASS Library (AID 1347364); further: nearly all actives have a fitted effect of over 75% in size
How it was run: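 Natural products were titrated in 11 points onto KB-8-5-11 cells, 500 per well, and cytotoxicity was scored from CellTiter-Glo luminescence after 72 hr culture.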

[2] = SDT Cancer Cell Toxicity qHTS against the NCATS CANVASS Library (AID 1347365);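 further: SDT canine glioma cells 500 per well in 1536 well plates; nearly all actives have a fitted effect of over 60% in size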
How it was run: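 Dispense 500 SDT cells per well; pin-transfer compounds; incubate 72 hr at 37C, 5% CO2, 95% RH; add CellTiterGlo and read luminescence.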

[3] = KB-3-1 Cancer Cell Toxicity qHTS against the NCATS CANVASS Library (AID 1347366); conditions: KB-3-1 viability, CellTiter-Glo luminescence, 72 h; at 46.1 µM (top of the series); further: nearly all actives have a fitted effect of over 75% in size
How it was run: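 500 KB-3-1 cells/well; compounds pin-transferred, 11-pnt series; 72 hr, 37C/5% CO2; CellTiter-Glo, 10 min RT; luminescence read-out.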

[4] = qHTS for ATAD5 Agonist screened against the NCATS CANVASS Library (AID 1347367)
How it was run: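 Luminescence read-out: ATAD5-driven luciferase in stably transfected HEK 293T cells, which rises post-transcriptionally with DNA damage. Cells were exposed 16hr at 37C to test compound; a CellTiter-Fluor fluorescence read (1hr) measured viability first.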

[5] = G06 Cancer Cell Toxicity qHTS against the NCATS CANVASS Library (AID 1347368); further: nearly all actives have a fitted effect of over 60% in size
How it was run: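 Cytotoxicity toward canine glioma G06 cells is scored from cellular ATP via luminescence after 72 hr compound exposure at 500 cells/well.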

[6] = MCF7 Cancer Cell Toxicity qHTS against the NCATS CANVASS Library (AID 1347369); conditions: MCF7 viability, ATP luminescence (CellTiter-Glo), 72 h; at 46 µM (top of the series)
How it was run: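 Luminescent ATP signal (CellTiterGlo) served as the cytotoxicity read-out after MCF7 breast cancer cells had been incubated 72 hr at 37C with natural products in an 11-point titration.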

[7] = qHTS for ATAD5 Antagonist screened against the NCATS CANVASS Library (AID 1347370);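 further: HEK293T cells carrying an ATAD5 luciferase reporter co-treated with 10 µM 5-fluorouridine; nearly all actives have a fitted effect of over 65% in size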
How it was run: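 HEK293T cells with a stably integrated ATAD5-controlled luciferase reporter were exposed to compounds (11-pt) alongside 10 uM 5-fluorouridine as ATAD5 stabilizer for 16hr at 37C. Viability was read by CellTiter-Fluor fluorescence, then ATAD5 by luminescence.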

[8] = J3T Cancer Cell Toxicity qHTS against the NCATS CANVASS Library (AID 1347371);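 further: J3T is a canine glioma cancer cell line seeded at 500 cells per well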
How it was run: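 Viability of the J3T glioma line from dog is scored by ATP luminescence after a 72 hr incubation with natural products.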

[9] = target: Nuclear receptor subfamily 1 group I member 3 (Homo sapiens) (UniProt Q14994); test: qHTS for Constitutive Androstane Receptor (CAR) Antagonist screened against the NCATS CANVASS Library (AID 1347372);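 further: cells stimulated with 50 nM CITCO agonist so inhibition reflects antagonism; luciferase from CYP2B6 promoter reporter driven by hCAR in HepG2 cells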
Sequence of Nuclear receptor subfamily 1 group I member 3 (Homo sapiens) (Q14994 whole entry, looked up): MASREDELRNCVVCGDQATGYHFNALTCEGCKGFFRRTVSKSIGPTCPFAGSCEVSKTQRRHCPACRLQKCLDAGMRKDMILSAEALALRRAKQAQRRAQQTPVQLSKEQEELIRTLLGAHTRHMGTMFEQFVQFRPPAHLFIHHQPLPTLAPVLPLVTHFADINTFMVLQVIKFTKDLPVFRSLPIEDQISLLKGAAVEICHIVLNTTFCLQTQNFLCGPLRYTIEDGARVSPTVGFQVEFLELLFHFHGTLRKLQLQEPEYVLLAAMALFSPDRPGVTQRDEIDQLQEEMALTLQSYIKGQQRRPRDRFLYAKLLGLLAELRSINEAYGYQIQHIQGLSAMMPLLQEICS
How it was run: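 HepG2-CYP2B6-hCAR double-stable cells plated, 4hr attach; cpd pin-transferred; CITCO 50 nM final; 24hr 37C/5% CO2; CellTiter-Fluor 1hr (fluorescence), then ONE-Glo luminescence.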

[10] = target: Nuclear receptor subfamily 1 group I member 3 (Homo sapiens) (UniProt Q14994); test: qHTS for Constitutive Androstane Receptor (CAR) Agonist screened against the NCATS CANVASS Library (AID 1347373);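 further: every well also contained 1.5 µM PK11195 alongside the test compound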
How it was run: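 CAR agonism is scored as CYP2B6-promoter luciferase induction in a double-stable transfected HepG2 line, where 1.5uM PK11195 is included in each well. Compounds were tested over a 24hr exposure.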

Measured: outcome

CN(C)CCc1c[nH]c2ccccc12
inactive: [1] | [2] | [3] | [4] | [5] | [6] | [7] | [8] | [9] | [10]

— PubChem BioAssay (NCATS)
